In publication PMC7862700, “An all-to-all approach to the identification of sequence-specific readers for epigenetic DNA modifications on cytosine”:

Legend:
Test in all cases: DAPPL (digital affinity profiling via proximity ligation, sequencing); 10 mM Tris-HCl pH 7.5, 50 mM NaCl, 1 mM DTT, 4% glycerol, room temperature, 30 min; GST-TFs on glutathione beads, 16-mer random dsDNA library, 0.1% formaldehyde crosslink after washing; high values mean tight binding
Conditions in all cases: protein: recombinant; tags: N-terminal GST; dsDNA, one strand shown
FEV = biological target: T1, FEV (Homo sapiens, UniProt Q99581 1-238)
T1 sequence: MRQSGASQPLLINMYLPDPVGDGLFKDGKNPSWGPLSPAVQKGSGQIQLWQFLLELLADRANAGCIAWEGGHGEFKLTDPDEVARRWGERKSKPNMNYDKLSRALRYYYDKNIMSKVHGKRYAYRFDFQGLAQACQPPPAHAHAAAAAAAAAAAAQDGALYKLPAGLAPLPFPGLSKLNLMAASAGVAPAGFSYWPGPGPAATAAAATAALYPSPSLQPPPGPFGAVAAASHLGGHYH
How it was run: (§1)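 Yeast served to express human transcription factors as GST fusions, which were then captured on glutathione beads and labelled with DNA barcodes. Pooled with a tag-only sample, they were incubated with 200 nmole of a 16-mer random double-stranded DNA library for 30 min at room temperature in Tris/NaCl/DTT/glycerol buffer, washed, crosslinked with 0.1% formaldehyde, ligated by proximity, amplified by PCR and sequenced. Dividing each hexamer's read frequency for a factor by its frequency for the tag-only sample gives the binding signal.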

ETV5 = ETV5 (Homo sapiens, UniProt P41161 1-510)
ETV5, sequence (P41161 whole entry): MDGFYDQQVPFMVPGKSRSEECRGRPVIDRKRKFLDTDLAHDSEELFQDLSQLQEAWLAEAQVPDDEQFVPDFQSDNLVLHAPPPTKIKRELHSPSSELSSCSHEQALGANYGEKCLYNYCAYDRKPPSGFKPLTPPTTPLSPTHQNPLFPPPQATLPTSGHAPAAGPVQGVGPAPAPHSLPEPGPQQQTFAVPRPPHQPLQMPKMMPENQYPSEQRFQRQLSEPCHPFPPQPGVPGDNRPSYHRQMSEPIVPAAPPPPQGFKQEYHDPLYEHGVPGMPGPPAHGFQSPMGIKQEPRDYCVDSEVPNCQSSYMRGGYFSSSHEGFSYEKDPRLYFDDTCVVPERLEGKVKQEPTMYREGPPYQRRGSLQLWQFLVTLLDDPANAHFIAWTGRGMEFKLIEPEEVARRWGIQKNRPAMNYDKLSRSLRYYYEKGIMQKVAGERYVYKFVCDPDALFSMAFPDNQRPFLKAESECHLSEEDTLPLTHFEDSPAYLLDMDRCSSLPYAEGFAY
How it was run: as §1

SPIC = biological target: T2, SPIC (Homo sapiens, UniProt Q8N5J4 1-248)
T2 sequence: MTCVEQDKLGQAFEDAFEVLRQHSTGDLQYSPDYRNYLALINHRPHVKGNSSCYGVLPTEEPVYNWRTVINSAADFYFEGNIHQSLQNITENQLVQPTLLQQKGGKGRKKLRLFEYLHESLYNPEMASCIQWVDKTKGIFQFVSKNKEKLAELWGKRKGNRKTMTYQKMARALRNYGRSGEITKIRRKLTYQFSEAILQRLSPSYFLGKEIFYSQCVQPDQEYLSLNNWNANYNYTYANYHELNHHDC
How it was run: as §1

ELF4 = ELF4 (Homo sapiens, UniProt Q99607 1-663)
ELF4, sequence (Q99607 whole entry): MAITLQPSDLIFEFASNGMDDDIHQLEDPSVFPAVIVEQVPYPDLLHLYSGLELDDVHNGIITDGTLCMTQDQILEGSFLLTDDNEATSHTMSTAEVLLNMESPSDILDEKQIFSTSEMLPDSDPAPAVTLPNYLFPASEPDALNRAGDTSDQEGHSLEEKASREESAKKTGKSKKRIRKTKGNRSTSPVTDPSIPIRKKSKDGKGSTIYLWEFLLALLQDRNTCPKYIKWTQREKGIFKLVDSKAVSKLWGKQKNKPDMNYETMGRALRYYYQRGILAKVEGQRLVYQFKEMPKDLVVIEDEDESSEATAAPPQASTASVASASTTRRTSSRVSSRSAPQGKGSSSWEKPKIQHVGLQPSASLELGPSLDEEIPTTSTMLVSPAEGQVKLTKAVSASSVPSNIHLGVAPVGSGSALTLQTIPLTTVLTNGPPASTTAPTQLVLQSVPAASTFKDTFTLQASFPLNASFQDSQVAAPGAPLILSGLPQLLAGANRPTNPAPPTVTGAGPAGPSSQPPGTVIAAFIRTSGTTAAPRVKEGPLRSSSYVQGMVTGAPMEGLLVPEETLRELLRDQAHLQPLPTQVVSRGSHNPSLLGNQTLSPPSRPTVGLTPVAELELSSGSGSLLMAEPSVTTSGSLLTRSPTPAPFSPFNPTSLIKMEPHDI
How it was run: as §1

ELK4 = biological target: T3, ELK4 (Homo sapiens, UniProt P28324-2 1-405)
T3 sequence: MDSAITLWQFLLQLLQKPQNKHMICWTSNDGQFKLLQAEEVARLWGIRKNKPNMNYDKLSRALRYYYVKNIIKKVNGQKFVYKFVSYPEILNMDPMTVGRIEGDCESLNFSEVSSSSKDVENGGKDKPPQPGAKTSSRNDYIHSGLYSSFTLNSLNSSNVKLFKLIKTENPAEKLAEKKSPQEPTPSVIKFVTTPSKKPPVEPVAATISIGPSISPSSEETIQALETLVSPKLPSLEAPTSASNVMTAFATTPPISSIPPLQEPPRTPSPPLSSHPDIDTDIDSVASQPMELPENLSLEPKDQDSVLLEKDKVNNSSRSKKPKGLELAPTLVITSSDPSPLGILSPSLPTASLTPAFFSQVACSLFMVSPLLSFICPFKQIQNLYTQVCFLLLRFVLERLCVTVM
How it was run: as §1

ETV2 = biological target: T4, ETV2 (Homo sapiens, UniProt O00321 1-342)
T4 sequence: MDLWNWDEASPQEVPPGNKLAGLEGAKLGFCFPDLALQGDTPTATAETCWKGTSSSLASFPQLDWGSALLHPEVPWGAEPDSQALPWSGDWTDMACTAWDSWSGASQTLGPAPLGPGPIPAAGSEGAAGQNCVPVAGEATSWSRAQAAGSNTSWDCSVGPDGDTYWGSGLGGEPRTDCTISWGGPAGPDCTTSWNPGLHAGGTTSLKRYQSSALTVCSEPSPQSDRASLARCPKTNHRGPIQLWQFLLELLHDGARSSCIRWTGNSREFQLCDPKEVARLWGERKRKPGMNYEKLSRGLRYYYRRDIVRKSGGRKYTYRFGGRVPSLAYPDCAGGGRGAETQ
How it was run: as §1

ELF3 = biological target: T5, ELF3 (Homo sapiens, UniProt P78545 1-371)
T5 sequence: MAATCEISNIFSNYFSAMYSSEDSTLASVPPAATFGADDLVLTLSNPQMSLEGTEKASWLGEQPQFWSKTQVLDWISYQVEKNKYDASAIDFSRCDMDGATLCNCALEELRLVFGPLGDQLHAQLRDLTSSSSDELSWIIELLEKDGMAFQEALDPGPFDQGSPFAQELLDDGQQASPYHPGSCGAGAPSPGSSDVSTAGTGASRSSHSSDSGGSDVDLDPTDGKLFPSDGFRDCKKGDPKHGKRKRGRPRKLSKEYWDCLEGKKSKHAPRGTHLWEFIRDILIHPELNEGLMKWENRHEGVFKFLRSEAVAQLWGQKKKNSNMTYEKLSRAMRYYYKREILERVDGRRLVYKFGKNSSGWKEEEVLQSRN
How it was run: as §1

ETV1 = ETV1 (Homo sapiens, UniProt P50549 1-477)
ETV1, sequence (P50549 whole entry): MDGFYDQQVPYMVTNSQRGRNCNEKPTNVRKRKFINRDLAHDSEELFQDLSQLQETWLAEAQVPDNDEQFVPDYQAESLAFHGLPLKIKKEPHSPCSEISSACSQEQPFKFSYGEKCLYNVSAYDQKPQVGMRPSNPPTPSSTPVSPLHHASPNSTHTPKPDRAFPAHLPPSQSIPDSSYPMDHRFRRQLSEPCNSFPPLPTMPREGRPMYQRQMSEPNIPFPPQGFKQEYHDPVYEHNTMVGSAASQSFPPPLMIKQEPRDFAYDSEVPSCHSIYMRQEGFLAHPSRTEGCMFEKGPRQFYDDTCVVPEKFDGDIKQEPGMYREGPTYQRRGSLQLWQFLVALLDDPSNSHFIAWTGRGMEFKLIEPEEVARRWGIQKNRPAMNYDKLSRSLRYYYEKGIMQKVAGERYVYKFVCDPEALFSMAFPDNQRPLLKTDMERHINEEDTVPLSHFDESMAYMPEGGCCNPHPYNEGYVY
How it was run: as §1

ERF = biological target: T6, ERF (Homo sapiens, UniProt P50548 1-548)
T6 sequence: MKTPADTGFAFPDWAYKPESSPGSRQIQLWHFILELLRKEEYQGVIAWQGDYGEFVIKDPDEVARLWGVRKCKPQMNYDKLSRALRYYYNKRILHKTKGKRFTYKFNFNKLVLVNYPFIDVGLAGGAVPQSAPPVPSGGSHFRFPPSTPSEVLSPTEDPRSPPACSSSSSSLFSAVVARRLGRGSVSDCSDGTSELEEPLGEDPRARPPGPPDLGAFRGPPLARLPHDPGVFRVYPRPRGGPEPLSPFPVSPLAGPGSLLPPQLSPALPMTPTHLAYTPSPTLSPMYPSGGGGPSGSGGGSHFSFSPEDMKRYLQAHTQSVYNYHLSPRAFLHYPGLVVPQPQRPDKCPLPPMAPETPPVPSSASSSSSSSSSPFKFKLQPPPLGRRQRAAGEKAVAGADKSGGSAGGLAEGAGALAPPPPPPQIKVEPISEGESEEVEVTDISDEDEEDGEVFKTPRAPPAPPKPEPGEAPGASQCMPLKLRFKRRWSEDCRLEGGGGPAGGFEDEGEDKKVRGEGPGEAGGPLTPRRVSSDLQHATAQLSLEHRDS
How it was run: as §1

ETV3L = biological target: T7, ETV3L (Homo sapiens, UniProt Q6ZN32 1-361)
T7 sequence: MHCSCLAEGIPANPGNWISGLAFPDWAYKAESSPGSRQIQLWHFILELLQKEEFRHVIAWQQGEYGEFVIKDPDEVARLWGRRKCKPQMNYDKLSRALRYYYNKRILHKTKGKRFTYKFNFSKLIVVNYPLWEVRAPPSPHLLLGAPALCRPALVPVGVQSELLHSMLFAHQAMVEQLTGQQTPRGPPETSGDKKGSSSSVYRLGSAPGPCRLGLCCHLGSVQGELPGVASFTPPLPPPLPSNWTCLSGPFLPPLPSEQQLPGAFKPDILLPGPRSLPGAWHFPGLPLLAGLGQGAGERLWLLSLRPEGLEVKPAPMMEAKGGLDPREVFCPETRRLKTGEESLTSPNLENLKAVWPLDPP
How it was run: as §1

ETS2 = biological target: T8, ETS2 (Homo sapiens, UniProt P15036 1-469)
T8 sequence: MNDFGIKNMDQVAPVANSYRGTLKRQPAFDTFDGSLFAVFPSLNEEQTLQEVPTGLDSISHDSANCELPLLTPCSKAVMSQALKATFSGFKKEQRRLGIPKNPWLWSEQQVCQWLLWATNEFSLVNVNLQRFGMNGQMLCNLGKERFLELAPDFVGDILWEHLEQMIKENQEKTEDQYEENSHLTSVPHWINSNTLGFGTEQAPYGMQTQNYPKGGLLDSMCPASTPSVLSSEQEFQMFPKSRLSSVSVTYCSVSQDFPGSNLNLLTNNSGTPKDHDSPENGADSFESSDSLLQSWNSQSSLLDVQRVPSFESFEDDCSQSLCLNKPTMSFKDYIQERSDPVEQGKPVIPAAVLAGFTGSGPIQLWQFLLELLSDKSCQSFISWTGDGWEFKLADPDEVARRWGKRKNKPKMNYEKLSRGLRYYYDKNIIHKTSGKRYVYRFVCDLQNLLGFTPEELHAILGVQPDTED
How it was run: as §1

SPDEF = biological target: T9, SPDEF (Homo sapiens, UniProt O95238 1-335)
T9 sequence: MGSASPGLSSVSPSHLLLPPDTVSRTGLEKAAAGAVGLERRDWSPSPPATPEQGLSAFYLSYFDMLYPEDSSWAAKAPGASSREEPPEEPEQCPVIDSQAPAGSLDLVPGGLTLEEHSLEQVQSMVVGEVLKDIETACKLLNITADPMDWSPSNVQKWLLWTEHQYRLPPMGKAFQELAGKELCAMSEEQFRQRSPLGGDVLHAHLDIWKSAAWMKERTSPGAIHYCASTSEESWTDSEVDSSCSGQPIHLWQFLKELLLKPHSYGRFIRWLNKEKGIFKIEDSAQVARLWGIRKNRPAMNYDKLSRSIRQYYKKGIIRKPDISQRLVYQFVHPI
How it was run: as §1

ETV7 = biological target: T10, ETV7 (Homo sapiens, UniProt Q9Y603 1-341)
T10 sequence: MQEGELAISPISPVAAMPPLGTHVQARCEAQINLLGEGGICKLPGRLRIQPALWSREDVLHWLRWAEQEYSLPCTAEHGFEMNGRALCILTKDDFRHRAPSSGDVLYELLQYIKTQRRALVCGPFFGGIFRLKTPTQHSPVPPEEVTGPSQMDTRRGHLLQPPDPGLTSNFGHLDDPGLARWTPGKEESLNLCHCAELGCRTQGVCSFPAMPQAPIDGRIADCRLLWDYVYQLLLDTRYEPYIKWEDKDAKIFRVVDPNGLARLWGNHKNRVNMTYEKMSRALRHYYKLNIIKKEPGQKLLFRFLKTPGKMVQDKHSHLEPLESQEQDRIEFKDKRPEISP
How it was run: as §1

ELF5 = biological target: T11, ELF5 (Homo sapiens, UniProt Q9UKW6-2 1-255)
T11 sequence: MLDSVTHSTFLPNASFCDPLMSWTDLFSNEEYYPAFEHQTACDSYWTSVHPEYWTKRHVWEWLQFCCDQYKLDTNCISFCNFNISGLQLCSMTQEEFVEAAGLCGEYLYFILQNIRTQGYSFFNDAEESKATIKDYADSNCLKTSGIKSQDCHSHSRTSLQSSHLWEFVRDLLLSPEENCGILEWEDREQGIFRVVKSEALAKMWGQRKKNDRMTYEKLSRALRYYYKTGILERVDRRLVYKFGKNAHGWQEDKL
How it was run: as §1

ETV3 = biological target: T12, ETV3 (Homo sapiens, UniProt P41162-2 1-143)
T12 sequence: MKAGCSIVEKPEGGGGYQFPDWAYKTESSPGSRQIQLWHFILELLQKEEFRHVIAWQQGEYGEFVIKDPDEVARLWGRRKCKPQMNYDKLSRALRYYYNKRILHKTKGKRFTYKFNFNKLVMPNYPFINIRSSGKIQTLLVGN
How it was run: as §1

ETV6 = ETV6 (Homo sapiens, UniProt P41212 1-452)
ETV6, sequence (P41212 whole entry): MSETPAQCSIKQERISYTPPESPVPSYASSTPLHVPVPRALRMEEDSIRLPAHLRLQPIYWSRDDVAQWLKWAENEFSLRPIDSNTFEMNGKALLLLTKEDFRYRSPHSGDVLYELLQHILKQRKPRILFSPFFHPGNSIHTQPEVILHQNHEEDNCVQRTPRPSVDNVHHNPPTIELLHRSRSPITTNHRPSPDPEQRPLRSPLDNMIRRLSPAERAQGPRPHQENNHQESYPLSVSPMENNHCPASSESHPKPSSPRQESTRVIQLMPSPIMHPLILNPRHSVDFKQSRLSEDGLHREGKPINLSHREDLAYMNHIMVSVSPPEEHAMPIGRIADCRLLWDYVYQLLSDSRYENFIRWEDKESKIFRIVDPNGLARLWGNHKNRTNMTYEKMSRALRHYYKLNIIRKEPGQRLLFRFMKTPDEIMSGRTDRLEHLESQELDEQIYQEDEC
How it was run: as §1

Row | Sequence | binding signal (FEV) | binding signal (ETV5) | binding signal (SPIC) | binding signal (ELF4) | binding signal (ELK4) | binding signal (ETV2) | binding signal (ELF3) | binding signal (ETV1) | binding signal (ERF) | binding signal (ETV3L) | binding signal (ETS2) | binding signal (SPDEF) | binding signal (ETV7) | binding signal (ELF5) | binding signal (ETV3) | binding signal (ETV6)
1 | CCCAAC | 1.17 fold enrichment (6-mer frequency, TF over GST control) | 1.11 fold enrichment (6-mer frequency, TF over GST control) | 1.17 fold enrichment (6-mer frequency, TF over GST control) | 1.22 fold enrichment (6-mer frequency, TF over GST control) | 1.18 fold enrichment (6-mer frequency, TF over GST control) | 1.03 fold enrichment (6-mer frequency, TF over GST control) | 1.17 fold enrichment (6-mer frequency, TF over GST control) | 1.13 fold enrichment (6-mer frequency, TF over GST control) | 1.24 fold enrichment (6-mer frequency, TF over GST control) | 1.13 fold enrichment (6-mer frequency, TF over GST control) | 1.13 fold enrichment (6-mer frequency, TF over GST control) | 1.19 fold enrichment (6-mer frequency, TF over GST control) | 1.06 fold enrichment (6-mer frequency, TF over GST control) | 1.12 fold enrichment (6-mer frequency, TF over GST control) | 1.05 fold enrichment (6-mer frequency, TF over GST control) | 1.17 fold enrichment (6-mer frequency, TF over GST control)
2 | CTGACG | 1.11 fold enrichment (6-mer frequency, TF over GST control) | 1.2 fold enrichment (6-mer frequency, TF over GST control) | 1.13 fold enrichment (6-mer frequency, TF over GST control) | 1.06 fold enrichment (6-mer frequency, TF over GST control) | 1.11 fold enrichment (6-mer frequency, TF over GST control) | 1.35 fold enrichment (6-mer frequency, TF over GST control) | 1.05 fold enrichment (6-mer frequency, TF over GST control) | 1.09 fold enrichment (6-mer frequency, TF over GST control) | 1.17 fold enrichment (6-mer frequency, TF over GST control) | 1.03 fold enrichment (6-mer frequency, TF over GST control) | 1.2 fold enrichment (6-mer frequency, TF over GST control) | 1 fold enrichment (6-mer frequency, TF over GST control) | 1.07 fold enrichment (6-mer frequency, TF over GST control) | 1.09 fold enrichment (6-mer frequency, TF over GST control) | 1.06 fold enrichment (6-mer frequency, TF over GST control) | 1.16 fold enrichment (6-mer frequency, TF over GST control)
3 | CTGTGC | 1.03 fold enrichment (6-mer frequency, TF over GST control) | 1.17 fold enrichment (6-mer frequency, TF over GST control) | 1.27 fold enrichment (6-mer frequency, TF over GST control) | 1.21 fold enrichment (6-mer frequency, TF over GST control) | 1.12 fold enrichment (6-mer frequency, TF over GST control) | 1.25 fold enrichment (6-mer frequency, TF over GST control) | 1.08 fold enrichment (6-mer frequency, TF over GST control) | 1.12 fold enrichment (6-mer frequency, TF over GST control) | 1.12 fold enrichment (6-mer frequency, TF over GST control) | 1.13 fold enrichment (6-mer frequency, TF over GST control) | 1.18 fold enrichment (6-mer frequency, TF over GST control) | 1.12 fold enrichment (6-mer frequency, TF over GST control) |  | 1 fold enrichment (6-mer frequency, TF over GST control) | 1.19 fold enrichment (6-mer frequency, TF over GST control) | 1.22 fold enrichment (6-mer frequency, TF over GST control)
